Test results published in the supplement of paper PMC3898565.
± gives the uncertainty stated by the source.

Test system: U87
Assay: cell viability relative to vehicle control; higher = less growth inhibition (less active)
Settings: 10 µM; 72 h
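Also: viable cell number estimated from Alamar Blue fluorescence read at 560/90, part of a single-dose primary screen of an FDA-approved drug library.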

Structure (SMILES)	cell viability [%]
O=C(CCCN1CC=C(n2c(=O)[nH]c3ccccc32)CC1)c1ccc(F)cc1	106 ± 1.7
O=C(NCCO[N+](=O)[O-])c1cccnc1 [Nicorandil]	101 ± 2.2
CN(Cc1cnc2nc(N)nc(N)c2n1)c1ccc(C(=O)N[C@@H](CCC(=O)O)C(=O)O)cc1	72.9 ± 0.73
C=CC[C@@H]1/C=C(\C)C[C@H](C)C[C@H](OC)[C@H]2O[C@@](O)(C(=O)C(=O)N3CCCC[C@H]3C(=O)O[C@H](/C(C)=C/[C@@H]3CC[C@@H](O)[C@H](OC)C3)[C@H](C)[C@@H](O)CC1=O)[C@H](C)C[C@@H]2OC	101.8 ± 0.73
CC(=O)Oc1ccccc1C(=O)Nc1ncc([N+](=O)[O-])s1	103 ± 2.3
O=[N+]([O-])c1cccc2cn[nH]c12	107 ± 1.1
CC[C@]1(O)C[C@H]2CN(CCc3c([nH]c4ccccc34)[C@@](C(=O)OC)(c3cc4c(cc3OC)N(C=O)[C@H]3[C@@](O)(C(=O)OC)[C@H](OC(C)=O)[C@]5(CC)C=CCN6CC[C@]43[C@@H]65)C2)C1	25.9 ± 3.1
COc1cc(-c2ccc(=O)[nH]n2)ccc1OC(F)F	111 ± 3.7
Cn1c(NCCN(CCO)CCCc2ccc([N+](=O)[O-])cc2)cc(=O)n(C)c1=O	102 ± 3.1
Cc1cccc(CCN2CCC(C(=O)c3ccc(NS(C)(=O)=O)cc3)CC2)n1	102.6 ± 0.96
C[C@@H](c1ncncc1F)[C@](O)(Cn1cncn1)c1ccc(F)cc1F	106 ± 1.7
CN1CCC(=C2c3ccccc3CC(=O)c3sccc32)CC1	109 ± 3.3
Nc1nc(Cl)nc2c1ncn2[C@H]1C[C@H](O)[C@@H](CO)O1	35.4 ± 1.4
